Rows were chosen to be rich in hits. Some 6.9% of all compounds tested hit in one or more screens of this group.
SKKanGAS inh = S. pyogenes SKKanGAS growth inhibitors in kanamycin, primary screen, streptokinase expression inhibitor project, SKKanGAS strain, BacTiter-Glo luminescence; 6 h; inhibition, % at 7.5 µM; hit rate 1.3% among 300,000; AID 1662, 2009;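 active means mean replicate score, as percent of positive control median, at least 50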;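 further: strain carries kanamycin resistance gene driven by streptokinase promoter and grows in 40 µg/ml kanamycin; loss of luminescence reflects streptokinase promoter inhibition or plain growth inhibition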
Mdm2 MdmX PPI = inhibitors of human Mdm2-MdmX association, primary screen, cell-based, luminescence, split luciferase, SaOS-2, uHTS; AID 485346, 2010; SaOS-2 split-luciferase Mdm2/MdmX complementation; hit rate 3% among 330,000; inhibition, % at 8 µM;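 active means inhibition of at least 50% at 8 µM in the primary screen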
Target sequence (O15151 whole entry, looked up): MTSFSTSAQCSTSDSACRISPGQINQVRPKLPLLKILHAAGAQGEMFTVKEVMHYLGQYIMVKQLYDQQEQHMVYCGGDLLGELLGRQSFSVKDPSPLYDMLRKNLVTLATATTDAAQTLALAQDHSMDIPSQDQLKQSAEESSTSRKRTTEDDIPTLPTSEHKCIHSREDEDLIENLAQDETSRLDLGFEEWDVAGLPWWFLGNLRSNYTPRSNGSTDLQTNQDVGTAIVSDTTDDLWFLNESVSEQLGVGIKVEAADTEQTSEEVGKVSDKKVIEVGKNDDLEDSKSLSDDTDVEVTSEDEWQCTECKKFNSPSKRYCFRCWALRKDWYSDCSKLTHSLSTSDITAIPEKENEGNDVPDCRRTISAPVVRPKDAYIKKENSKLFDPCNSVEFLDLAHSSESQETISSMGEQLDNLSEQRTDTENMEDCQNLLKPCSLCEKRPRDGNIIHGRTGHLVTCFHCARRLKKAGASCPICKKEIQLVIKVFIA
Target sequence (Q00987 whole entry, looked up): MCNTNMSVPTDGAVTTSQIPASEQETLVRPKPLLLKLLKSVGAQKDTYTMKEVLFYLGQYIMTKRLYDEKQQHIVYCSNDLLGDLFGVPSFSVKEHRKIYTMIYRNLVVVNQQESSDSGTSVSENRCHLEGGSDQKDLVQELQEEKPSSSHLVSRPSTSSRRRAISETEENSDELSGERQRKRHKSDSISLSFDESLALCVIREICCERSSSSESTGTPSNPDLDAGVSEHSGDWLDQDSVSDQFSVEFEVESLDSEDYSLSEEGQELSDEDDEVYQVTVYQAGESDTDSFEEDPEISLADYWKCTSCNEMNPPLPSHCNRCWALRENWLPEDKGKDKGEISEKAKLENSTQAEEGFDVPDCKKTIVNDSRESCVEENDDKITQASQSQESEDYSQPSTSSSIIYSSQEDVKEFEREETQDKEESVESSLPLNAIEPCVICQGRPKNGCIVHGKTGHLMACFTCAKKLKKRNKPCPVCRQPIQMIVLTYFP
Beta apoptosis = inhibitors of cytokine-induced beta cell apoptosis, primary screen, luminescence. AID 435005, 2010. INS-1E cytokine-induced death, ATP luminescence, 48 h; percent of positive-control rescue, neutral wells zero. hit rate 0.8% among 300,000. protection from apoptosis, % (test concentration not listed);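 active means Every replicate reaches about 75%, or at least half do and their mean reaches it too, limit read from the data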;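 further: higher means more ATP so stronger rescue from cytokine killing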
CSC inhib = cancer stem cell viability inhibitors, primary screen, luminescence | cancer stem cell-like cells viability | inhibition, % at 7.5 µM | hit rate 1.1% among 300,000; in the data active means inhibition above about 75%; tested in HMLE shEcad cells
MPTP inh = mitochondrial permeability transition pore inhibitors, primary screen, biochemical, isolated mouse mitochondria, absorbance | hit rate 1.4% among 360,000 | Ca2+ swelling absorbance, 30 min | inhibition, % at 10 µM | AID 602449, 2012;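 active means inhibition of 50% or more, scaled per plate between neutral and stimulator controls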
GRIN3A LBD mod = binders of NR3A ligand-binding domain, primary screen, biophysical, differential scanning fluorimetry, uHTS; Glutamate receptor ionotropic, NMDA 3A (GRIN3A) ligand-binding domain; NR3A LBD differential scanning fluorimetry, Tm shift; 0% = protein alone, 100% = glycine-bound protein; Tm shift relative to glycine control, % at 25 µM; hit rate 2.5% among 340,000; AID 1259313, 2017;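 active means melting temperature shift of at least 10% of the positive control shift, at one fixed dose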
MPTP counter = fluorescence retest of MPTP screen hits in isolated mitochondria, single concentration; shares compounds with MPTP inh; inhibition, % at 10 µM; membrane potential, Rhodamine 123 fluorescence; hit rate 78% among 5,000; in the data active means inhibition above about 22%
A number is an active result.

Results for CCOC(=O)c1ccc(NC(=O)Cc2coc3cc4c(cc23)CCC4)cc1 ?
SKKanGAS inh: inactive; Mdm2 MdmX PPI: inactive; Beta apoptosis: inactive; CSC inhib: inactive; MPTP inh: 87; GRIN3A LBD mod: inactive; MPTP counter: 92

What do the screens show for `CC[C@@H]1C/C=C\Cc2ccccc2[C@@H](C(=O)C[C@@H](O)CC(C)=O)OC1=O`?
Mdm2 MdmX PPI: inactive; Beta apoptosis: inactive; MPTP inh: inactive; GRIN3A LBD mod: inactive

What do the screens show for `Cc1ccc(OCCNS(=O)(=O)c2ccc(N3CCCC3=O)cc2)cc1`?
Mdm2 MdmX PPI: inactive; CSC inhib: inactive; MPTP inh: 84; GRIN3A LBD mod: inactive; MPTP counter: 70

Results for O=C(Nc1ccc(Oc2ccccc2)cc1)c1cnc2n(c1=O)CCS2 ?
SKKanGAS inh: inactive; Mdm2 MdmX PPI: inactive; CSC inhib: inactive; MPTP inh: 92.2; GRIN3A LBD mod: inactive; MPTP counter: 61.4

How did COC(=O)NNC(=O)COc1ccc2ccccc2c1Br do in these assays?
SKKanGAS inh: inactive; Mdm2 MdmX PPI: inactive; Beta apoptosis: inactive; CSC inhib: inactive; MPTP inh: inactive; GRIN3A LBD mod: inactive

What do the screens show for `Cc1ccccc1NC(=O)Nc1ccc(C(F)(F)F)cc1`?
SKKanGAS inh: inactive; Mdm2 MdmX PPI: inactive; Beta apoptosis: inactive; CSC inhib: inactive; MPTP inh: 80; GRIN3A LBD mod: inactive; MPTP counter: 87

What do the screens show for `CC(=O)Nc1ccc(S(=O)(=O)Nc2nc3ccccc3nc2Nc2ccc(N)cc2)cc1`?
SKKanGAS inh: inactive; Mdm2 MdmX PPI: inactive; Beta apoptosis: inactive; CSC inhib: inactive; MPTP inh: inactive; GRIN3A LBD mod: inactive

Results for COc1ccc([N+](=O)[O-])cc1NC(=O)CSc1ccc2ccccc2c1 ?
SKKanGAS inh: inactive; Mdm2 MdmX PPI: inactive; Beta apoptosis: inactive; CSC inhib: inactive; MPTP inh: 62; GRIN3A LBD mod: inactive; MPTP counter: 31

What do the screens show for `O=C(CCN1C(=O)/C(=C\c2ccccc2)SC1=S)NNC(=O)c1cccnc1`?
SKKanGAS inh: inactive; Mdm2 MdmX PPI: inactive; Beta apoptosis: inactive; CSC inhib: inactive; MPTP inh: 80.5; GRIN3A LBD mod: inactive; MPTP counter: 70.0

Results for Cc1c(C(C)C)c(=O)n(-c2ccc(S(=O)(=O)NCc3ccccc3)cc2)n1C ?
SKKanGAS inh: inactive; Mdm2 MdmX PPI: inactive; Beta apoptosis: 105; CSC inhib: inactive; MPTP inh: 96; GRIN3A LBD mod: inactive; MPTP counter: 83

How did O=C(C[n+]1ccc2ccccc2c1)c1ccc(NC(=O)c2ccccc2)cc1 do in these assays?
SKKanGAS inh: inactive; Mdm2 MdmX PPI: inactive; Beta apoptosis: inactive; CSC inhib: inactive; MPTP inh: inactive; GRIN3A LBD mod: inactive

Results for O=C(Cc1nc2ccccc2[nH]1)c1ccc(Cl)cc1 ?
SKKanGAS inh: inactive; Mdm2 MdmX PPI: inactive; Beta apoptosis: inactive; CSC inhib: inactive; MPTP inh: inactive; GRIN3A LBD mod: inactive

What do the screens show for `O=[N+]([O-])c1cc(Br)cc(/C=N/n2cnnc2)c1O`?
SKKanGAS inh: inactive; Mdm2 MdmX PPI: inactive; Beta apoptosis: inactive; CSC inhib: inactive; MPTP inh: inactive; GRIN3A LBD mod: inactive

What do the screens show for `Cc1cc(Br)ccc1OCCCCN1CCC(C)CC1`?
SKKanGAS inh: inactive; Mdm2 MdmX PPI: inactive; Beta apoptosis: inactive; CSC inhib: inactive; MPTP inh: inactive; GRIN3A LBD mod: inactive

What do the screens show for `CCOC(=O)C1=C(C)NC(=S)NC1c1ccc(OC(=O)c2ccco2)cc1` (centres undefined)?
SKKanGAS inh: inactive; Mdm2 MdmX PPI: inactive; Beta apoptosis: inactive; CSC inhib: inactive; MPTP inh: inactive; GRIN3A LBD mod: inactive

Results for CC(=O)Nc1ccc(S(=O)(=O)Oc2ccc(N3C(=O)C4CCCCC4C3=O)cc2)cc1 (centres undefined) ?
SKKanGAS inh: inactive; Mdm2 MdmX PPI: inactive; Beta apoptosis: inactive; CSC inhib: inactive; MPTP inh: 82.8; GRIN3A LBD mod: inactive; MPTP counter: 52.3

Results for O=C(Nc1cc(S(=O)(=O)Nc2ccccc2Cl)ccc1O)c1cc2c(s1)CCCC2 ?
SKKanGAS inh: inactive; Mdm2 MdmX PPI: inactive; Beta apoptosis: inactive; CSC inhib: inactive; MPTP inh: 89.1; GRIN3A LBD mod: 11.9; MPTP counter: 82.9

Compound activity from PubChem.
